Values joined by “and” are separate entries in the source; they are usually repeats but may differ in a detail not shown here. Equal values may be shown once. Records with an inconclusive call do not appear. Active and inactive are the calls of the source. Unless noted, calls come from the whole dose curve; as a rule, active = well fitted curve in either direction with a large enough effect (not every such curve was filed as active); inconclusive = small, poorly fitted or top-dose-only effect, or another doubt; inactive = flat fitted curve, though single readings scatter.
Legend:
[1] = AP1 Signaling Pathway (AID 357); note: % is set by controls: 0 for no effect and ±100 for the full control effect
Procedure, shortened: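 AP-1-bla ME-180 cells with beta-lactamase reporter under AP-1 response element, stimulated with EC50 EGF; compounds titrated, 5 hours at 37 degrees Celsius. CCF4 read at 460/530 nm ratio; positive and negative modulators judged by AC50.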

[2] = target: Cytochrome P450 1A2 (Homo sapiens) (UniProt P05177); assay: p450-cyp1a2 (AID 410; calls by dose curve; note: potency is the fitted concentration of half-maximal effect;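 for activity change, negative = inhibition: -100% = full effect of reference inhibitor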)
Procedure, shortened: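 Luminescent demethylation readout: Luciferin-ME (100uM, equal to Km) turned over by 20nM CYP1A2 for 60 min at room temperature after NADPH regeneration addition, following 10 min compound preincubation. Normalization used 57 uM furafylline as full inhibition.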

[3] = NFAT Signaling Pathway (AID 444); settings: Jurkat NFAT-bla M1, carbachol, beta-lactamase ratio, 5 h; at 38 µM (top of the series) unless noted;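 note: carbachol stimulus at about its EC50 of 1 µM final; % is set by controls: 0 for no effect and ±100 for the full control effect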
Procedure, shortened: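 Read-out: CCF4 FRET ratio (460 nm/530 nm) after 1 h RT dye loading, used for %activity and AC50 from titration series. Cells: Jurkat NFAT-β-lactamase/M1 line, treated with compound plus 1 uM carbachol for 5 h, 37 °C.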

[4] = target: Glucocorticoid receptor (Homo sapiens) (UniProt P04150); assay: GR-GFP Redistribution (AID 450;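 active = compounds whose dose series gives a full or clear partial fitted curve of increased nuclear translocation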; note: potency is the fitted concentration of half-maximal effect); settings: U2OS GR-GFP nuclear translocation, laser cytometry, 2 h
[5] = target: Glucocorticoid receptor (Homo sapiens) (UniProt P04150); assay: GR-EFC Redistribution (AID 451; calls by dose curve; note: potency is the fitted concentration of half-maximal effect); settings: CHO-K1 GR-EFC translocation, beta-gal luminescence, 2 h
Procedure, shortened: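 Translocation of GR-ED fusion to nuclear EA restores b-gal, read by luminescence after 1 h room-temperature detection. Engineered CHO-K1 biosensor cells, 1,000/well, exposed 2 h at 37 C to titrations up to 46 uM final.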

[6] = Stat Signaling Pathway (AID 446); settings: ME-180 (cervical carcinoma) SIE beta-lactamase reporter, IL-6 stimulated, 5 h; at 38 µM (top of the series) unless noted;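 note: ME-180 cervical cancer cells given 40 pM IL-6 alongside compound; SIE-controlled beta-lactamase reporter measured as 460/530 nm FRET emission ratio; % is set by controls: 0 for no effect and ±100 for the full control effect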
Procedure, shortened: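 FRET read-out (405 nm excitation, 460/530 nm emission) of a beta-lactamase reporter under a STAT-inducible element in ME-180 cervical carcinoma cells. Cells with compound receive 40 pM IL-6 for 5 h. Values are normalised to AC90 stimulation and AC90 JAK-inhibitor controls.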

[7] = target: Mitogen-activated protein kinase 10 (Mus musculus) (UniProt Q61831); assay: JNK3 AlphaScreen Assay (AID 530);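 note: kinase came from lysate of stimulated human HepG2 cells; signal reports phosphorylation of biotinylated GST-cJun 1-79 at Ser73 with 10 µM ATP; % is set by controls: 0 for no effect and ±100 for the full control effect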
Procedure, shortened: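 qHTS titrations with 15 min compound pre-incubation before adding ATP (10 uM final). Read-out: AlphaScreen of Ser73-phosphorylated biotin-GST-cJun using HepG2 lysate JNK3 activated by IL-1β and TNFα.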

[8] = target: Lysosomal acid glucosylceramidase (Homo sapiens) (UniProt P04062); assay: Glucocerebrosidase-p2 (AID 348; in the data active = potency below about 10 µM; note: potency is the fitted concentration of half-maximal effect); settings: purified GBA, blue fluorogenic substrate, 40 min
Procedure, shortened: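 Normal human glucocerebrosidase (0.2 nM) with blue fluorogenic substrate (80 uM final) in citrate/phosphate pH 5.9 with 10mM sodium taurocholate, 0.01% tween-20; 40 min RT, NaOH/glycine stop; fluorescence Ex 365/Em 440; AC50 from a titration from 0.6 nM upwards.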

[9] = Cell Viability - BJ (AID 421; calls by dose curve;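 note: potency is the fitted concentration of half-maximal effect; cells exposed to compound for 40 hours at 37 °C before readout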); settings: BJ fibroblast viability, qHTS
Procedure, shortened: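 Cytotoxicity as drop in intracellular ATP (CellTiter-Glo, 20 min RT) after 40 hr compound exposure of BJ fibroblasts at 37 °C. Titrations scaled between DMSO and 100 uM tamoxifen, Hill-fitted for AC50.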

[10] = Cell Viability - Jurkat (AID 426;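 active = dose-dependent loss of cell ATP signal giving a full or clear fitted curve, ranked by lower potency value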; note: potency is the fitted concentration of half-maximal effect); settings: qHTS
Procedure, shortened: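 Cytotoxicity taken as drop in cellular ATP (CellTiter-Glo luminescence, 20 min room temperature) after 40 hr, 37C treatment of 5000 Jurkat Clone E6-1 cells per well; concentration-response fitted with Hill equation for AC50.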

[11] = Cell Viability - Hek293 (AID 427;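 active = compounds whose dose-response curve shows a full or clear partial loss of cell viability, called from curve shape rather than a numeric limit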;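 note: potency is the fitted concentration of half-maximal effect; cells exposed to compound for 40 hours at 37 °C before reading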); settings: qHTS
Procedure, shortened: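 Luminescent ATP content (CellTiter-Glo, 20 min at room temperature) was measured after a 40 hr, 37 °C compound exposure of HEK293 cells. AC50 values came from Hill-equation fits of qHTS concentration-response data normalized to DMSO and 100 uM tamoxifen.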

[12] = Cell Viability - HepG2 (AID 433; calls by dose curve;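 note: potency is the fitted concentration of half-maximal effect; potency for ATP loss meaning cytotoxicity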); settings: qHTS
Procedure, shortened: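 In this qHTS format, a 40 h, 37 °C compound incubation of HepG2 cells in complete medium precedes a 20 min CellTiter-Glo step at room temperature. Tamoxifen and doxorubicin serve as positive controls; Hill-equation fits yield AC50.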

[13] = Cell Viability - MRC5 (AID 434; calls by dose curve;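 note: potency is the fitted concentration of half-maximal effect; potency reflects cytotoxicity seen as loss of intracellular ATP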); settings: MRC5 lung fibroblast viability, qHTS
Procedure, shortened: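 AC50 values come from Hill-equation fits of intracellular ATP loss, measured by CellTiter-Glo luminescence. Normal lung fibroblasts (MRC5) had 40 hr compound treatment at 37 C, normalized between DMSO and 100 uM tamoxifen.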

[14] = Cell Viability - SK-N-SH (AID 435; calls by dose curve; note: potency is the fitted concentration of half-maximal effect); settings: SK-N-SH neuroblastoma cell viability qHTS
Procedure, shortened: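 Human neuroblastoma line, 40 h exposure at 37 °C, ATP quantified via luciferase luminescence; DMSO and 100 uM tamoxifen define 0 and 100% inhibition for AC50 fitting.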

[15] = Cell Viability - N2a (AID 540; active = well fitted curve in the direction sought with a large enough effect; an effect the other way counts as inactive or inconclusive;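 note: plate controls were DMSO alone for no effect and tamoxifen control for full effect; nearly all actives have a fitted effect of over 45% in size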); settings: N2a mouse neuroblastoma cell viability; activity change, negative = cytotoxicity: at 92.2 µM (top of the series)
Procedure, shortened: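 CellTiter-Glo ATP luminescence, read 20 min after reagent at room temperature, reported viability following 40 h compound treatment at 37 °C. N2a mouse neuroblastoma cells seeded 1500/well; Hill equation gave AC50.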

[16] = Cell Viability - HUV-EC-C (AID 542; active = well fitted curve in the direction sought with a large enough effect; an effect the other way counts as inactive or inconclusive; note: % is set by controls: 0 for no effect and ±100 for the full control effect; nearly all actives have a fitted effect of over 35% in size)
Procedure, shortened: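 CellTiter-Glo luminescence measured ATP loss in HUV-EC-C cells (1000/well) after 40 hr compound exposure at 37 °C, in complete culture medium. Concentration-response data were Hill-fitted to give AC50.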

[17] = Cell Viability - H-4-II-E (AID 543; active = well fitted curve in the direction sought with a large enough effect; an effect the other way counts as inactive or inconclusive; note: % is set by controls: 0 for no effect and ±100 for the full control effect; nearly all actives have a fitted effect of over 35% in size)
Procedure, shortened: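 CellTiter-Glo luminescence (intracellular ATP) measured after 40 h compound exposure at 37 °C in H-4-II-E rat hepatoma cells seeded at 1500/well. Values are AC50s fitted with the standard Hill equation.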

[18] = Cell Viability - SH-SY5Y (AID 544; active = well fitted curve in the direction sought with a large enough effect; an effect the other way counts as inactive or inconclusive;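 note: 0% = DMSO alone and -100% = 100 µM tamoxifen; nearly all actives have a fitted effect of over 55% in size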)
Procedure, shortened: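 Cytotoxicity measured via ATP-dependent luciferase luminescence (CellTiter-Glo) following 40 h, 37 °C exposure of 1500 SH-SY5Y cells per well. Concentration-response data were fitted with the standard Hill equation to give AC50.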

[19] = Cell Viability - Renal Proximal Tubule (AID 545; active = well fitted curve in the direction sought with a large enough effect; an effect the other way counts as inactive or inconclusive;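 note: 0% = DMSO only and -100% = 100 µM tamoxifen; nearly all actives have a fitted effect of over 40% in size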); settings: renal proximal tubule cells viability; activity change, negative = cytotoxicity: at 91.7 µM (top of the series)
Procedure, shortened: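 In this qHTS format, normal rat kidney-derived proximal tubule cells in complete culture medium receive compound titrations, then sit 40 hours at 37 °C before luciferase-based ATP quantitation; potency is reported as AC50 from concentration-response curves.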

Chain of Cytochrome P450 1A2 (Homo sapiens) (P05177 whole entry, looked up): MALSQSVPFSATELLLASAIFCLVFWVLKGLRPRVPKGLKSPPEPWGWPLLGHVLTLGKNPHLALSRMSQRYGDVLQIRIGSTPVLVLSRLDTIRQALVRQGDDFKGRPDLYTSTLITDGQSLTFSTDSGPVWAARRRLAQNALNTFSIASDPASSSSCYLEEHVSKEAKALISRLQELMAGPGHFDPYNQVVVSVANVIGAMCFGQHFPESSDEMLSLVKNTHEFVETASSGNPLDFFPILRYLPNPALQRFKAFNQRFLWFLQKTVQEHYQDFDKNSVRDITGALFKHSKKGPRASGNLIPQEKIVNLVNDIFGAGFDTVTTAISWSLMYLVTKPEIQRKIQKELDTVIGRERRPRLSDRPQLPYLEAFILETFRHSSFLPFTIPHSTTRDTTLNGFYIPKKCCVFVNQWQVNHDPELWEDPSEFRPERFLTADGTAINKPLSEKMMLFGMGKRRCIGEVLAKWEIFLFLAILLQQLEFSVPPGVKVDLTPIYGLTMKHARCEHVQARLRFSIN
Chain of Glucocorticoid receptor (Homo sapiens) (P04150 whole entry, looked up, the tested form may be a part): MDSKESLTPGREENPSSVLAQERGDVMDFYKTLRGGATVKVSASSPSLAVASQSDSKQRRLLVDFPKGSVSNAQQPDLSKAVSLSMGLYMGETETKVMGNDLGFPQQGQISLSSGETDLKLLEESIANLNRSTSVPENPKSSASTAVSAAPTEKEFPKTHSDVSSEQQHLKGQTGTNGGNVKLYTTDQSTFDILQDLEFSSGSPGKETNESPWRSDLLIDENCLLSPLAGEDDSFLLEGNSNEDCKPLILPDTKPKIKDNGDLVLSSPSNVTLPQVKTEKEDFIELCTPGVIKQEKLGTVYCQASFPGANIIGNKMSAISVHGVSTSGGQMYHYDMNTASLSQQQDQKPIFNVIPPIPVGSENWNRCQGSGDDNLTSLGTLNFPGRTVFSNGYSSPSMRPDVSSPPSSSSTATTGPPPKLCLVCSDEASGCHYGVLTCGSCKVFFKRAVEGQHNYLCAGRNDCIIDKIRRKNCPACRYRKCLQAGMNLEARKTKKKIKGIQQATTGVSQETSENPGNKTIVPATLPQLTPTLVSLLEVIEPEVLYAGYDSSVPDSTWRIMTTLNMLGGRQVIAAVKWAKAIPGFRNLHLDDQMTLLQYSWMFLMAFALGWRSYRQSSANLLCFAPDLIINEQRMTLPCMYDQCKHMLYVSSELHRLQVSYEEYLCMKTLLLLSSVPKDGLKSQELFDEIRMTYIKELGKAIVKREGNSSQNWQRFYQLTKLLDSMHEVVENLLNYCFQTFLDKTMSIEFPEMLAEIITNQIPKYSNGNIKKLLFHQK
Chain of Lysosomal acid glucosylceramidase (Homo sapiens) (P04062 whole entry, looked up): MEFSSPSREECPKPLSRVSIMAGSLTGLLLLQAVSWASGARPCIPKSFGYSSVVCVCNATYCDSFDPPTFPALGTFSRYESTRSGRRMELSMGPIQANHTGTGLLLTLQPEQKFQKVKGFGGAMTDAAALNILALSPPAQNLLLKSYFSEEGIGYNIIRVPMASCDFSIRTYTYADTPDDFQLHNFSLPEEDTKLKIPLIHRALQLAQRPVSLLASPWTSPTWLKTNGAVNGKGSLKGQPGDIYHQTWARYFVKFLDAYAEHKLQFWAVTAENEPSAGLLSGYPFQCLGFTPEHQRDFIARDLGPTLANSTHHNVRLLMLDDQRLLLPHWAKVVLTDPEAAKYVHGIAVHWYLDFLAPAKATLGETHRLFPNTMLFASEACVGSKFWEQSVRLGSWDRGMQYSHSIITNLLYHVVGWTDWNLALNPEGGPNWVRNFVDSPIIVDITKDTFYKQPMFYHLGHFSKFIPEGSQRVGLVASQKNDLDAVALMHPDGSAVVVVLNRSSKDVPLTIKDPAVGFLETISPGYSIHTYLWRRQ

CC(C)(C)c1cc(C=C(C#N)C#N)cc(C(C)(C)C)c1O
inactive: outcome [1] | Potency [4] > 46 µM | Potency [5] > 46 µM
active: Potency [2] 10 µM | activity change, negative = inhibition [3] -108%

CCC(=O)O[C@@](Cc1ccccc1)(c1ccccc1)[C@@H](C)CN(C)C
inactive: outcome [1] | Potency [2] | activity change, negative = inhibition [3] -25.8% [at 17.2 µM] | activity, negative = inhibition [6] 5.74% [at 17.2 µM] | outcome [7]

NC(=O)c1cc(N2CC2)c([N+](=O)[O-])cc1[N+](=O)[O-]
inactive: outcome [1] | Potency [2] | activity change, negative = inhibition [3] 1.65% | activity, negative = inhibition [6] 19.5% | Potency [4] > 46 µM | Potency [5] > 46 µM

c1cc2c(c(NC3=NCCN3)c1)CCCC2
inactive: Potency [8] > 11.4 µM | activity change, negative = inhibition [1] 7.07% [at 7.69 µM] | activity change, negative = inhibition [2] -17.1% [at 11.4 µM] | activity change, negative = inhibition [3] -5.58% [at 7.69 µM] | activity, negative = inhibition [6] 4.34% [at 7.69 µM] | Potency [4] > 46 µM | Potency [5] > 9.22 µM

CN1CCc2cc(O)cc3c2[C@H]1Cc1ccc(O)c(O)c1-3
active: Potency [2] 12.6 µM
inactive: outcome [1] | activity change, negative = inhibition [3] -24.8% | activity, negative = inhibition [6] -18.2% | Potency [4] > 46 µM | Potency [5] > 46 µM

O=C1C=CC(=O)C=C1
inactive: outcome [1] | Potency [2] | Potency [9] > 92 µM | Potency [11] > 92 µM | Potency [12] > 92 µM | Potency [13] > 92 µM | Potency [14] > 92 µM | activity change, negative = inhibition [3] -3.4% | activity, negative = inhibition [6] -5.57% | Potency [15] | Potency [16] | Potency [17] | Potency [18] | Potency [19]
active: Potency [10] 31.4 µM

Clc1cc(I)cc(Cl)c1NC1=NCCN1
inactive: outcome [1] | activity change, negative = inhibition [3] -4.12% | activity, negative = inhibition [6] -14.2% | Potency [4] > 46 µM | Potency [5] > 46 µM
active: Potency [2] 15.8 µM

COc1ccc2[nH]c3c(c2c1)CCNC3
inactive: outcome [1] | activity change, negative = inhibition [3] 4.34% | activity, negative = inhibition [6] 9.97% | Potency [4] > 46 µM | Potency [5] > 46 µM | outcome [7]
active: Potency [2] 3.16 µM

CCCN(CCC)CCc1c[nH]c2ccc(C(N)=O)cc12
active: Potency [2] 15.8 µM
inactive: outcome [1] | activity change, negative = inhibition [3] -26.6% | activity, negative = inhibition [6] 22.9% | Potency [4] > 46 µM | Potency [5] > 46 µM | outcome [7]

c1ccc2cc(CC3=NCCN3)ccc2c1
inactive: outcome [1] | Potency [2] | activity change, negative = inhibition [3] -0.608% | activity, negative = inhibition [6] -3.81%

NNC(=O)c1ccc(O)cc1
inactive: outcome [1] | Potency [2] | activity change, negative = inhibition [3] -6.3% | activity, negative = inhibition [6] 13.1% | Potency [4] > 46 µM | Potency [5] > 46 µM

Cc1sc2ccccc2c1CC1=NCCN1
active: Potency [2] 2.51 µM
inactive: outcome [1] | activity change, negative = inhibition [3] -16.3% | Potency [4] > 46 µM | Potency [5] > 46 µM

N#CC(C#N)=Cc1cc(O)c(O)c(O)c1
inactive: outcome [1] | Potency [2] | activity change, negative = inhibition [3] -8.53% | activity, negative = inhibition [6] 2.4% | Potency [4] > 46 µM | Potency [5] > 46 µM

CN1CCC(c2c[nH]c3ccc(O)cc23)CC1
inactive: outcome [1] | activity change, negative = inhibition [3] -5.82% | activity, negative = inhibition [6] -0.0693% | Potency [4] > 46 µM | Potency [5] > 46 µM
active: Potency [2] 31.6 µM

CCCN(CCC)CCc1ccc(O)c(O)c1
inactive: outcome [1] | activity change, negative = inhibition [3] -10.2% | activity, negative = inhibition [6] -14.3% | Potency [4] > 46 µM | Potency [5] > 46 µM

CCCN(CCC)[C@H]1CCc2c(F)ccc(O)c2C1
inactive: outcome [1] | activity, negative = inhibition [6] 3.16% and 1.48% | Potency [4] > 46 µM | Potency [5] > 46 µM
active: Potency [2] 12.6 µM and 25.1 µM

CN1[C@@H]2CC[C@H]1CC(OC(=O)C1C=Nc3ccccc31)C2 (stereo partly drawn)
inactive: outcome [1] | activity, negative = inhibition [6] 3.6% [at 17.2 µM]

O=S(=O)(O)c1cc(O)ccc1O
inactive: outcome [1] | activity change, negative = inhibition [3] -8.18% [at 17.2 µM] | activity, negative = inhibition [6] 11.9% [at 17.2 µM] | Potency [4] > 20.6 µM | Potency [5] > 20.6 µM | outcome [7]

O=C(O)c1cc[c]([Hg][Cl])cc1
inactive: outcome [1] | activity, negative = inhibition [6] -0.208% | Potency [4] > 46 µM | Potency [5] > 46 µM | outcome [7]
active: Potency [2] 3.16 µM

C[N+](C)(C)CC#CCOC(=O)Nc1cccc(Cl)c1
inactive: outcome [1] | activity change, negative = inhibition [3] 11.3% | activity, negative = inhibition [6] -8.8% | Potency [4] > 46 µM | Potency [5] > 46 µM

C[N+]1(C)CCc2cc3c(cc2[C@H]1[C@@H]1OC(=O)c2c1ccc1c2OCO1)OCO3
inactive: outcome [1] | activity change, negative = inhibition [3] -19.2% [at 17.2 µM] | Potency [4] > 20.6 µM
